This note sets out measurements from PubChem BioAssay (NCATS).

Assay [1] is described as follows: qHTS to identify inhibitors of the type 1 interferon - major histocompatibility complex class I in skeletal muscle: primary screen against the NCATS Pharmaceutical Collection (AID 1347407).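 Note: luminescence of HiBiT knocked into endogenous HLA-B as interferon-induced MHC class I level.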 An outline of the steps: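 A qHTS format is used: 8-point, 1:5 compound series with 46 uM top final concentration, applied alongside 4 ng/ml IFN-beta to HLA-B*08:01-HiBiT knock-in myoblasts. Luminescence is measured after 24 h treatment.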

Assay [2] concerns the target Protein phosphatase 1D (Homo sapiens) (UniProt O15297). Kind of assay: RapidFire Mass Spectrometry qHTS Assay for Modulators of WT P53-Induced Phosphatase 1 (WIP1) (AID 1347424).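 Note: amount of dephosphorylated VEPPL-S-QETFS peptide product formed by WIP1; series mostly up to about 63 µM.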 An outline of the steps:
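10 nM WIP1 preincubated with compounds 1 hr at room temperature in pH 7.5 Tris buffer with 30 mM MgCl2, 1 mM TCEP; 2 uM VEPPL-pS-QETFS phosphopeptide for 5 min, formic acid quench; dephosphorylated product quantified by RapidFire MS against labelled standard.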

Assay [3] shares this target. The experiment in a line: Rhodamine-PBP qHTS Assay for Modulators of WT P53-Induced Phosphatase 1 (WIP1) (AID 1347425). In short, it runs like this:
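Read-out: Rhodamine-PBP fluorescence (ex 525/em 598 nm) for released Pi, read each minute for 11 min after adding 10 uM VEPPL-pS-QETFS; signal taken as f1 minus pre-substrate f0. Enzyme 5 nM WIP1 with 1 hr room-temperature compound preincubation.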
Background: qHTS replaces the single test concentration by a dilution series.

Assay [4] can be described thus: Primary qHTS for inhibitors of La Crosse Virus (LACV) - induced cell death in SH-SY5Y cells (AID 1508616).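 Note: top concentration of the series differs between compounds; higher means more rescue of cells from virus-induced death.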 An outline of the steps:
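Luminescent ATP readout (ATPLite 1step, 5 min room temperature) measured rescue from LACV-induced death after 6 days of infection at 0.01 MOI; normalized to infected DMSO wells and uninfected DMSO wells.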

For assay [5], the target named is Cytochrome P450 2D6 (Homo sapiens) (UniProt P10635). The experiment in a line: Cytochrome P450 family 2 subfamily D member 6 (CYP2D6) small molecule antagonists: luciferase biochemical (cell-free) qHTS assay (AID 1645840; active = well fitted curve in the direction sought with a large enough effect in the repeat runs; an effect the other way counts as inactive or inconclusive; note: series mostly up to about 57 µM; nearly all actives have a fitted effect of over 55% in size). An outline of the steps: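 P450-Glo luminescent screen: recombinant CYP2D6 enzyme–proluciferin substrate mix preincubated with compound 10 min at room temperature, then NADPH regeneration added for 1 h at room temperature. Detection reagent added for 20 min; luciferin light read as relative luminescence units.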

For assay [6], the target named is Cytochrome P450 2C9 (Homo sapiens) (UniProt P11712). The experiment in a line: Cytochrome P450 family 2 subfamily C member 9 (CYP2C9) small molecule antagonists: luciferase biochemical (cell-free) qHTS assay (AID 1645842; active = well fitted curve in the direction sought with a large enough effect in the repeat runs; an effect the other way counts as inactive or inconclusive; note: nearly all actives have a fitted effect of over 55% in size; note: potency is the fitted concentration of half-maximal effect). An outline of the steps: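 Luminescence, after 20 min with luciferin detection reagent, reflected CYP2C9 turnover during a 1 h NADPH-driven reaction at 37C. Enzyme-substrate mix contained 0.4% bovine serum albumin and was preincubated with compound 10 min at room temperature.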

A short description of assay [7]: A High-Content qHTS Against Drug Library for the Identification of Small Molecules that Inhibit DYT1 Early Onset Primary Dystonia-Associated Cell Pathology (AID 1645839; calls by dose curve; note: series mostly up to about 46 µM). An outline of the steps: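 Flp-In T-REx 293 cells with tetracycline-inducible EGFP-delE hTOR1A (WT EGFP-hTOR1A as reference), 800 cells/well; compound added with tetracycline, 48 h at 37 C. Fixed, permeabilized cells imaged; %pathology (punctate TorsinA) primary, cell count counterscreen.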

Assay [8] in a line: Primary qHTS for inhibitors of nuclear receptor binding SET domain protein 2 (NSD2) in an isogenic RCH-ACV NSD2 p.E1099K mutant (9B) (AID 1645876). Note: nearly all actives have a fitted effect of over 70% in size.
Assay [9] can be described thus: Primary qHTS for inhibitors of nuclear receptor binding SET domain protein 2 (NSD2) in an RCH-ACV wild type WT cells (2C) (AID 1645877). Note: nearly all actives have a fitted effect of over 70% in size.
Assay [10] is described as follows: Primary qHTS for small molecule stabilizers of the endoplasmic reticulum resident proteome: Secreted ER Calcium Modulated Protein (SERCaMP) assay (AID 1508630). An outline of the steps:
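GLuc-SERCaMP-expressing SH-SY5Y cells, pretreated 16 h with compound, are challenged with thapsigargin to empty ER calcium stores; after 4 h, coelenterazine is added directly to the medium and luminescence is imaged.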

In assay [11] the target is Calcium and integrin-binding protein 1 (Homo sapiens) (UniProt Q99828). The experiment in a line: Primary qHTS for Identification of Calcium Integrin Binding Protein 1 (CIB1) Competitor (AID 1508620).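 Note: GST tagged CIB1 binding a fluorescein labelled alphaIIb integrin peptide tracer; top concentration of the series differs between compounds.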 In short, it runs like this:
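Fluorescence polarization competition: GST-tagged CIB1 (1 uM final) preincubated with compound 15 min at room temperature, then FITC-labelled alphaIIb peptide (100 nM final) added. After 15 min at room temperature, polarization read at Ex 480/Em 540.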

Assay [12] concerns the target Rap guanine nucleotide exchange factor 3 (Homo sapiens) (UniProt O95398). The experiment in a line: Confirmatory qHTS for antagonist of cAMP-regulated guanine nucleotide exchange factor 3 (EPAC1) (AID 1645880). Note: nearly all actives have a fitted effect of over 55% in size. An outline of the steps:
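Nucleotide exchange uses 100 nM EPAC1, 250 nM RAP1B-BODIPY-GDP and 50 uM GDP, with compounds in a concentration-titration series. After 5 min at room temperature, fluorescence (480 nm ex/540 nm em) is read every 5 min for 30 min. Data are normalized to control ATA and DMSO.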

Assay [13] has the same target. Kind of assay: Confirmatory qHTS for agonist of cAMP-regulated guanine nucleotide exchange factor 3 (EPAC1) (AID 1645881).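 Note: EPAC1 catalysed release of BODIPY-GDP from Rap1B seen as fluorescence loss; nearly all actives have a fitted effect of over 75% in size.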

Results filed as inconclusive are left out. A number with no mark means an inactive call. The source made the active and inactive calls. Unless noted, calls come from the whole dose curve; as a rule, active = well fitted curve in the direction sought with a large enough effect; inconclusive = small, poorly fitted or top-dose-only effect, or another doubt; inactive = no such curve, though single readings can be large; an effect the other way counts as inactive or inconclusive.

Protein phosphatase 1D (Homo sapiens), sequence (O15297 whole entry, looked up): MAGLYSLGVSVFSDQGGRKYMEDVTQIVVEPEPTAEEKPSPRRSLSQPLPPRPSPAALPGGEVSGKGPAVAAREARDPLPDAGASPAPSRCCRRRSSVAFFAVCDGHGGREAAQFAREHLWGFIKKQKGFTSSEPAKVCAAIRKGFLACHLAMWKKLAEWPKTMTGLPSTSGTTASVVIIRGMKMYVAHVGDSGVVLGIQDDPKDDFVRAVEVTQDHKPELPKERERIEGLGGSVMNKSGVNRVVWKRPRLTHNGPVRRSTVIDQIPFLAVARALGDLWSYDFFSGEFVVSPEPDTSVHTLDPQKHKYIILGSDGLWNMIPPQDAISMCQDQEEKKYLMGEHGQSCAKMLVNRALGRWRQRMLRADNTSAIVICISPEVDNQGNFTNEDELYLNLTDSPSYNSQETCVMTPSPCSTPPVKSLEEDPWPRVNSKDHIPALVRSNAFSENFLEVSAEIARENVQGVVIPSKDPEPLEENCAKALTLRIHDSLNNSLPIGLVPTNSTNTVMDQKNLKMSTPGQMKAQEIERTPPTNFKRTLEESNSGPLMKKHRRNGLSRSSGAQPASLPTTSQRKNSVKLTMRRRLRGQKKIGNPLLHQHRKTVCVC
Cytochrome P450 2C9 (Homo sapiens), sequence (P11712 whole entry, looked up): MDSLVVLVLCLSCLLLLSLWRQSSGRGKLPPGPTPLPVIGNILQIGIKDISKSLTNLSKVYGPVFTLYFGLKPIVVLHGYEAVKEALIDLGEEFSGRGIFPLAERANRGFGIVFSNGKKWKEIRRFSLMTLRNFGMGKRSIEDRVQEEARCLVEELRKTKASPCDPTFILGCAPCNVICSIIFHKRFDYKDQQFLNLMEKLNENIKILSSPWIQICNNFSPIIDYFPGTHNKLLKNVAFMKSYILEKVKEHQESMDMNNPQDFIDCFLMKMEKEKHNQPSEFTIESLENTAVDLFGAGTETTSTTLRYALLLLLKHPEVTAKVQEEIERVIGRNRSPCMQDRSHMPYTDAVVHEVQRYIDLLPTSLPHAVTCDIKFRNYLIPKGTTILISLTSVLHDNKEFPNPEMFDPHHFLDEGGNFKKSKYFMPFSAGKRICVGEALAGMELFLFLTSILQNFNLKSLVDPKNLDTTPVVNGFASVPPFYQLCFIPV
Cytochrome P450 2D6 (Homo sapiens), sequence (P10635 whole entry, looked up): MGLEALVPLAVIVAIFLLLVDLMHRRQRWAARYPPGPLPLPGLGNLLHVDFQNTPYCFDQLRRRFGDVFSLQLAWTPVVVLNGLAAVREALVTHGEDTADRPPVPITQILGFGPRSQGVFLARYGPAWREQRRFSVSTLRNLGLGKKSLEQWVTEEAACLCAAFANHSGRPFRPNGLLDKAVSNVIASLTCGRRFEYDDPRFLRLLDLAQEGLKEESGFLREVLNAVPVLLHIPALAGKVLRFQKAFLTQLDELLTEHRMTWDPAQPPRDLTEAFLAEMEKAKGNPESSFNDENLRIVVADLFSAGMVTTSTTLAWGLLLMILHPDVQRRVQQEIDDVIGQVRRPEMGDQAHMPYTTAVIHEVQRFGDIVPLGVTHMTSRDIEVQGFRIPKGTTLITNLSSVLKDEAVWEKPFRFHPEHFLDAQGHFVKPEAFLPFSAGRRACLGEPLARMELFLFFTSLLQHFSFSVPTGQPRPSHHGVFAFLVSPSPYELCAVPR
Rap guanine nucleotide exchange factor 3 (Homo sapiens), sequence (O95398 whole entry, looked up): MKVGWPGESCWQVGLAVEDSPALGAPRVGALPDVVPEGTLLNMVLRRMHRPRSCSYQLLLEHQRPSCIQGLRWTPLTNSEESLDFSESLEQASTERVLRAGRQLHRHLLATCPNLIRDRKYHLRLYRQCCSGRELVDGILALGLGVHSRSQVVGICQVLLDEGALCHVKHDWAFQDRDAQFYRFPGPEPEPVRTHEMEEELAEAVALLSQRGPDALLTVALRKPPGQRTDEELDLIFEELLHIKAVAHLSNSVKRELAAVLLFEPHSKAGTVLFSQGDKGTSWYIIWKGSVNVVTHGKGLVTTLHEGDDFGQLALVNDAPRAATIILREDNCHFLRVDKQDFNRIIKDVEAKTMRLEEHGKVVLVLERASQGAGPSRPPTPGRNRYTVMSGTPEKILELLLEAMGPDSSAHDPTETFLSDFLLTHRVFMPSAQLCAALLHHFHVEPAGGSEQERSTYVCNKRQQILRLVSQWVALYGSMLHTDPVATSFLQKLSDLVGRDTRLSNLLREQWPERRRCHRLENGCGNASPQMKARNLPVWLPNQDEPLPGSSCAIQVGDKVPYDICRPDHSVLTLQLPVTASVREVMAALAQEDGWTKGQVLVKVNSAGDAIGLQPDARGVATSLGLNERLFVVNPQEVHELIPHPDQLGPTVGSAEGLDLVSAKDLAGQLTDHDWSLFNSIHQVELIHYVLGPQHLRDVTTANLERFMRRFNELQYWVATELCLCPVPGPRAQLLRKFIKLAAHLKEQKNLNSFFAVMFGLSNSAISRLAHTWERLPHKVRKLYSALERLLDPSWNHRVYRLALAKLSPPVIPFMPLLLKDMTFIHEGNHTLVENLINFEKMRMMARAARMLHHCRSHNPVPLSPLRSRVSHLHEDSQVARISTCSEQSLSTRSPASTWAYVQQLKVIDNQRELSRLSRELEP
Calcium and integrin-binding protein 1 (Homo sapiens), sequence (Q99828 whole entry, looked up): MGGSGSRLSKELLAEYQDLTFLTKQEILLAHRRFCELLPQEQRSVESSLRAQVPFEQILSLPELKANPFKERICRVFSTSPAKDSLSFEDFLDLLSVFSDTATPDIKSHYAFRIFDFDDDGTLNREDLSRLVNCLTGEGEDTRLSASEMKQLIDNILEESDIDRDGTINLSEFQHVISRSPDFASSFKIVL

Regarding `O=C(O)CCC(=O)O`, the compound was called inactive in [1], in assay [2], in assay [3] and in assay [4]. Besides, the Potency result in assay [5] and in assay [6] was “inactive” in each case.

With `C[C@@H]1O[C@@H](OC[C@H]2O[C@@H](Oc3c(-c4ccc(O)c(O)c4)oc4cc(O)cc(O)c4c3=O)[C@H](O)[C@@H](O)[C@@H]2O)[C@H](O)[C@H](O)[C@H]1O`, the result in assay [1], in [2], in assay [3] and in assay [4] was inactive. The Potency entry in assay [7], in assay [5], in [6], in [8] and in assay [9] was “inactive” in each case.

`CC(=O)N[C@H]1[C@H]([C@H](O)[C@H](O)CO)OC(C(=O)O)=C[C@@H]1N=C(N)N`: the compound was called inactive in assay [1], in assay [2], in assay [3] and in assay [4]. Moreover, the Potency result in assay [5], in assay [6] and in assay [8] was “inactive” throughout.

In the case of `O=C(O)Cc1cn(-c2ccccc2)nc1-c1ccc(Cl)cc1`, the result in assay [1], in assay [2], in [3] and in assay [4] was inactive. For the same compound, the Potency result in [7] and in assay [5] was “inactive” in each case. In addition, in [6], the Potency is 4.36 µM (active).

Consider `COc1ccc(NS(=O)(=O)c2ccc(N)cc2)nn1`, for which the outcome in assay [1], in assay [2], in [3] and in assay [4] was inactive. Besides, in [7], the Potency result was “inactive”.

Consider `O=C1C(c2[nH]c3ccccc3c2O)=Nc2ccccc21`, for which the result in assay [1], in assay [2], in [3] and in assay [4] was inactive. Further, the Potency entry in [7], in assay [5], in assay [6], in assay [8] and in assay [9] was “inactive” each time.

For the compound `NS(=O)(=O)c1cc(C2(O)NC(=O)c3ccccc32)ccc1Cl` (stereo unspecified), the outcome in [1], in assay [2], in assay [3] and in assay [4] was inactive. Further, the Potency result in assay [7], in assay [6], in assay [8] and in assay [9] was “inactive” each time.

With `O=S1(=O)OC(c2ccc(O)cc2)(c2ccc(O)cc2)c2ccccc21`, the outcome in [1], in [2], in assay [3] and in assay [4] was inactive. Also, the Potency entry in assay [7], in assay [5], in [8] and in assay [9] was “inactive” throughout. For the same compound, the Potency in assay [6] is 1.95 µM (active).

Take `CCOC(=O)OC(C)OC(=O)[C@@H]1N2C(=O)[C@@H](NC(=O)[C@H](N)c3ccccc3)[C@H]2SC1(C)C` (stereo partly specified): the compound was called inactive in [1], in assay [2], in assay [3] and in assay [4]. For the same compound, the Potency result in [7], in assay [6] and in assay [8] was “inactive” throughout.

On to `CCCNC(C)C(=O)Nc1c(C)csc1C(=O)OC` (stereo unspecified), for which the compound was classed as inactive in assay [1], in assay [2], in assay [3], in [4] and in [10]. Besides, the Potency entry in [6], in [8] and in [9] was “inactive” in each case.

For `CC(=O)N[C@@H](Cc1ccc(O)cc1)C(=O)O`, the call in assay [1], in [3], in assay [4], in assay [11] and in assay [10] was inactive. Besides, the Potency result in assay [7], in assay [5], in assay [6] and in [8] was “inactive” each time.

With `CC1(C)[C@@H](OC(=O)CCC(=O)O)CC[C@]2(C)[C@H]3C(=O)C=C4[C@@H]5C[C@@](C)(C(=O)O)CC[C@]5(C)CC[C@@]4(C)[C@]3(C)CC[C@@H]12`, the compound was classed as inactive in assay [1], in [4], in assay [10], in assay [12] and in assay [13]. For the same compound, the Potency result in assay [5], in assay [6], in assay [8] and in assay [9] was “inactive” each time.

With `Nc1ccc(S(=O)(=O)c2ccc(N)cc2)cc1`, the call in assay [1], in assay [2], in [3] and in [4] was inactive. Besides, the Potency entry in assay [7], in [5], in assay [6], in [8] and in [9] was “inactive” throughout.

For `O=C(O)c1ccccc1OP(=O)(O)O`, the compound was called inactive in [1], in [2], in assay [4] and in assay [11]. For the same compound, the Potency entry in assay [7], in [5], in assay [6], in assay [8] and in assay [9] was “inactive” in each case.
